# Measured values reported in PubChem BioAssay AID743279 (National Center for Advancing Translational Sciences (NCATS), 2014).
# Out of some 360,000 compounds screened, about 17,000 (4.7%) were called active. Another 5% or so got no clear call; they are omitted. The full list was thinned out, with actives kept by preference. Values without a mark were called inactive. No stated cut-off is given here; in the data, active means activity change below about -50%; inconclusive means mostly about -30% to -49%; inactive means weaker than that.
# Test: qHTS for Inhibitors of Inflammasome Signaling: IL-1-beta AlphaLISA Primary Screen
# Conditions: THP-1 LPS/ATP IL-1B secretion, 16 h; at 57.5 µM, stronger effect = lower value
# In short: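 THP-1 cells pretreated 1 hr with compounds (up to 57.5 uM final), then stimulated with LPS (250 ng/mL final) plus ATP (1.25 mM final); secreted IL-1B measured by AlphaLISA after 16 hr, decreased signal indicating inhibition.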
# On the % scale 0 is the no-effect control and ±100 the full control effect.
row,Structure (SMILES),activity change
1,C=CCn1c(=O)n(C)c2c(=O)n(C)c(=O)n(C)c21,-2.57%
2,CC1(C(=O)NCc2ccc3c(c2)OCO3)CCN1CCc1ccccc1 (stereo not drawn),10.6%
3,COc1ccc(C(=O)NCC(c2ccco2)N2CCc3ccccc32)cc1OC (stereo not drawn),-0.703%
4,COc1cccc(C(=O)Nc2ccc3nc4n(c(=O)c3c2)CCCCC4)c1,5.21%
5,C/C(=N\N=C(N)N)c1ccc(Cl)cc1,-86.4% (active)
6,COc1ccc(C(=O)CCC(=O)Nc2cccnc2)c(OC)c1,-9.85%
7,COc1ccc(NC(=O)N2CCC(Cc3ccccc3)CC2)cc1,-50.3% (active)
8,O=C(CC(O)(C(F)(F)F)C(F)(F)F)Nc1ccc(Cl)c(Cl)c1,-71.8% (active)
9,C[C@@H]1CC2=C(C(=O)OC(C)(C)O2)[C@@H](C2CC2)O1,32.1%
10,CC1(C(=O)NCc2ccccc2)CSCC(=O)N1CCCn1ccnc1 (stereo not drawn),-3.98%
11,O=C(NC1CCCCC1)c1ccc(-c2ccc(Cl)cc2)o1,-76.5% (active)
12,CCCS(=O)(=O)NC(=O)C1(C)CCCN(C(=O)c2cccs2)C1 (stereo not drawn),1.15%
13,O=C(NCc1ccccc1)C(c1ccc(F)cc1)N1CCN(C(=O)C2CCCO2)CC1 (stereo not drawn),0%
14,CCc1nc2ccc(C(=O)NCCNC(C)=O)cn2c1N(CC)Cc1cccc(Br)c1,27.3%
15,CC(C)OC(=O)c1ccc(NCc2cc(O)ccc2O)cc1Cl,0%
16,N#Cc1c(-c2ccc(F)cc2)nc(-c2ccccc2)[nH]c1=O,8.84%
17,CCOC(=O)c1ccccc1NC(=O)COC(=O)CCC(=O)N1CCOCC1,-2.88%
18,COC(=O)c1ccc(NC(=O)c2ccccc2NS(=O)(=O)c2ccccc2)cc1,-61.7% (active)
19,COCCn1cnc2c1c(=O)n(Cc1ccc(Br)cc1)c(=O)n2Cc1ccccc1,-61.2% (active)
20,COc1cccc(-c2ccc(SCC(=O)N3CCN(c4ccccc4)CC3)nn2)c1,-69.3% (active)
21,COc1ccc(-c2ccc3[nH]c4c(c3c2)CCN2C[C@H]3[C@H](C)ON(C)[C@H]3C[C@@H]42)cc1,-18.3%
22,Cc1c(CN2CCC(CO)(CCOc3ccccc3)CC2)[nH]c2ccc(Cl)cc12,-96.7% (active)
23,Cc1ccc(S(=O)(=O)N2CCC(C(=O)NCCC3=CCCCC3)CC2)cc1C,-2.64%
24,CC(=O)Nc1c2c(nn1-c1ccc(C)cc1C)CS(=O)C2 (stereo not drawn),13.7%

row,Structure (SMILES),activity change
1,Cc1c(O)c(C)c2c(c1O)C(=O)C[C@@H](c1ccccc1)O2,40.2%
2,COc1ccc(N2CCC(N3CCN(C)C(CCO)C3)CC2)cc1 (stereo not drawn),15.4%
3,Cc1ccc(-n2cnc3ncnc(-c4ccccc4)c32)cc1,-9.14%
4,S=C(c1ccccc1)N1CCCC1,9.49%
5,CCc1ccc(NC(=O)CN2CCC(C(=O)c3ccc(OC)cc3)CC2)cc1,-20.7%
6,O=C(CC(c1ccccc1)c1ccccc1)NCC(O)c1ccc([N+](=O)[O-])cc1 (stereo not drawn),-69.4% (active)
7,CCCCN(C(=O)c1cccc(N2C(=O)c3ccccc3C2=O)c1)c1c(N)n(CCCC)c(=O)[nH]c1=O,13%
8,CCN1CCC(O)(/C=C/c2ccc(C)cc2)C(C(=O)/C=C/c2ccc(C)cc2)C1 (stereo not drawn),-1.25%
9,CC(C)(C)Nc1nc(-c2ccccn2)nc2ccccc12,-9.69%
10,O=C(NCCN1CCOCC1)Nc1cccc(Cl)c1,2.78%
11,O=C(COC(=O)c1cc(-c2cccs2)nn1-c1ccccc1)Nc1cc([N+](=O)[O-])ccc1Cl,21.3%
12,CCOc1ccc(Cl)cc1-c1cc(C(=O)NCc2cccs2)[nH]n1,-22.8%
13,CCCNC(=O)CSc1nc(Cc2ccccc2)nc2ccccc12,-58.7% (active)
14,O=C(NCc1ccco1)/C(=C\c1cccc([N+](=O)[O-])c1)NC(=O)c1ccco1,29.6%
15,CC1(C)CCSC(/C=C/c2ccccc2)=N1,-102% (active)
16,O=C(NCC(F)(F)F)c1ccc(S(=O)(=O)NCCc2ccc3c(c2)OCCO3)cc1,-14.1%
17,CSC1=NN(c2ccccc2)CN(c2ccccc2)N1C,-27.8%
18,NS(=O)(=O)c1ccc(CNC(=O)c2cnccn2)cc1,2.67%
19,COc1ccc(/C=C/C(=O)c2ccc(OC)cc2O)cc1,-98.1% (active)
20,Fc1ccc2[nH]c3c(N4CCSCC4)ncnc3c2c1,-62% (active)
21,Cc1cc(OC(=O)c2ccccc2)c([N+](=O)[O-])c(=O)[nH]1,-9.86%
22,COc1ccc(C(=O)N2CCCCC2c2cc(C(=O)Nc3ccccc3)no2)cc1 (stereo not drawn),-3.11%
23,CC(CN1CCC(n2nccc2NC(=O)C2CCCC2)CC1)c1ccccc1 (stereo not drawn),-14%
24,CCc1ccc(-c2nn(-c3ccccc3)cc2CSC(=N)N)cc1,-102% (active)

row,Structure (SMILES),activity change
1,N=c1n(Cc2ccc(Cl)cc2)c2ccccc2n1CC(O)c1ccco1 (stereo not drawn),-59.8% (active)
2,NC(=O)c1ccc(NC(=O)COC(=O)c2ccc([N+](=O)[O-])cc2)cc1,3.51%
3,O=[N+]([O-])c1ccccc1/C=C/CN1CCC(O)CC1,7.25%
4,CCN(CC)S(=O)(=O)c1ccc(N2CCCC2)c(NC(=O)c2ccc([N+](=O)[O-])o2)c1,-86.5% (active)
5,CCN(CC)C(=O)N1CCN(C(=O)c2ccc(C)cn2)CC1,13.6%
6,CCOC(=O)c1c(-c2ccccc2)oc2ccc(OCC(=O)NN)cc12,-28.6%
7,CC(NC(=O)CCC(=O)N1CCN(S(=O)(=O)c2ccc(Cl)cc2)CC1)c1ccccc1 (stereo not drawn),45.7%
8,Cc1c(C(C)(C)O)[nH]c2ccc(C#N)cc12,38.6%
9,O=C(COc1nc2ccccc2nc1N1CCOCC1)NCC(F)(F)F,0.929%
10,Fc1ccc(-c2ccc(NCCN3CCOCC3)nn2)cc1,-8.39%
11,O=C(Nc1c(Br)cc2c(c1Br)Cc1ccccc1-2)C(F)(F)F,17.9%
12,Cc1cc2c3ccccc3[nH]c(=O)n2n1,-25.1%
13,CC(C)C[C@@H](CO)N1CCN(Cc2ccc(O)cc2)CCC1=O,0%
14,COC1=CC(=O)OC(c2ccc(OC)cc2)C1 (stereo not drawn),-17.1%
15,COc1ccc(C2CC(c3cccs3)=NN2C(=O)COC(=O)c2cc3ccccc3cc2O)cc1OC (stereo not drawn),12.7%
16,COc1cc(Br)cc(/C=N/c2ncn[nH]2)c1O,-55.5% (active)
17,CCOC(=O)[C@H]1[C@H]2COc3ccc(Br)cc3[C@@H]2N2C(=O)CN(C)C(=O)[C@@]12C,19.3%
18,CCc1ccc(CNC(=O)C2CCN(c3nnc(C)c4c(C)n(-c5ccc(C)cc5)nc34)CC2)cc1,-55% (active)
19,Cc1cc(Br)cn2c(Cc3ccccc3C(F)(F)F)c(C3CCCCC3)nc12,1.07%
20,Cc1cccc(N2CCN(C(=O)/C=C/c3ccco3)CC2)c1C,-12.5%
21,CN(/N=C/c1ccccc1)C(=S)c1ccccc1,1.93%
22,O=S1(=O)C[C@@H](N2CCN(CCO)CC2)[C@H](COCc2ccccc2)N1,-19.7%
23,COc1cccc(CN(C)CC(O)COC(c2ccccc2)c2ccccc2C)c1 (stereo not drawn),-77% (active)
24,Cc1cccc(C(=O)N2CCc3c([nH]c4ccccc34)C2CC(C)C)n1 (stereo not drawn),7.12%

row,Structure (SMILES),activity change
1,CONC(=O)c1cc(OCC(F)(F)F)ccc1OCC(F)(F)F,-0.808%
2,COc1ccccc1-n1nnnc1SCC(=O)NC(=O)Cc1ccccc1,4.79%
3,CN1CCn2cnc(C(=O)NCC(=O)OC(C)(C)C)c2C1=O,3.21%
4,CCc1nc2c(OCc3ccc(C(F)(F)F)cc3)cccn2c1N(C)C(=O)CC(C)C,-8.97%
5,CCCNC(=O)C1(C)CCN(Cc2ccc(Cl)c(Cl)c2)C1 (stereo not drawn),17.3%
6,CCOC(=O)c1ccn(S(=O)(=O)c2ccc(C)cc2)c1-c1ccccc1,40.2%
7,COc1ccc(-c2ccc3c(c2)C2CC3CCN2CCC#N)cc1 (stereo not drawn),12.2%
8,CCCC(=O)N1CCC1(C)C(=O)NS(=O)(=O)c1ccc(Cl)cc1 (stereo not drawn),26%
9,CCOC(=O)C1(CCOC)CCN(Cc2cc3ccccc3s2)CC1,-8.97%
10,O=C(c1cc2ccccc2o1)N1CCN(c2cccc(C(F)(F)F)c2)CC1,inactive
11,O=c1nc(NO)ccn1C1CCCO1 (stereo not drawn),13.7%
12,N#Cc1cccc(NC(=O)COC(=O)c2ccccc2C(=O)c2ccc(Cl)c([N+](=O)[O-])c2)c1,-112% (active)
13,C[C@H](CO)N1C[C@H](C)[C@@H](CN(C)S(=O)(=O)c2ccc(F)cc2)OCc2cnnn2CCCC1=O,-17.7%
14,COc1cc(OC)cc(-c2nnc(N(C)C(=O)c3ccncc3)s2)c1,-18.8%
15,CC(C(=O)NC1CCCC1)N1CCN(S(=O)(=O)c2ccccc2Cl)CC1 (stereo not drawn),-3.55%
16,Cc1ccc(-n2c(SCC(=O)N3CCC(C(=O)O)CC3)nc3ccccc3c2=O)cc1C,6.5%
17,Cc1ccnc(NS(=O)(=O)c2ccc(NC(=O)c3oc4ccc(F)cc4c3C)cc2)n1,4.03%
18,COc1cc(C(=O)OCCCN2CCOCC2)cc(OC)c1OC,-2.32%
19,COc1ccc(C(C(=O)NC2CCCCC2)N(C(=O)c2snc(C(N)=O)c2N)c2ccccc2OC)cc1 (stereo not drawn),-4.36%
20,O=C(c1ccc(CS(=O)Cc2ccccc2Cl)o1)N1CCN(c2ccccc2)CC1 (stereo not drawn),-50.4% (active)
21,CC(=O)Nc1ccc2c3c(ccc([N+](=O)[O-])c13)CC2,18.1%
